# Test results reported in PubChem BioAssay AID743446 (Broad Institute, 2014).
# Results with a measured potency or affinity are listed apart. Values without a mark were called inactive. No rule for the calls is given here.
# Assay: HEK293 cell cytotoxicity, dose response, cytotoxicity control, plate reader, cherry-picked samples (AID 743446)
# Conditions: active compounds read low; at 26 µM unless noted
row,SMILES,max activity
1,O=C(Nc1ccc(Cl)c(S(=O)(=O)N2CCOCC2)c1)c1ccc2c(c1)OCCO2,-8.36% [at 3 µM]
2,COc1ccc2oc(C(=O)NCCc3ccccc3)c(C)c2c1,-55.4%
3,C[C@H](CO)N1C[C@H](C)[C@H](CN(C)C(=O)Nc2ccc3c(c2)OCO3)OCCCC[C@H](C)Oc2ccc(NC(=O)NC3CCCCC3)cc2C1=O,-16.6%
4,Cn1c(=O)c2cc(NC(=O)NCc3ccccc3)ccc2n1C/C=C/c1ccccc1,34.9% [at 1.6 µM]
5,CC1CCCN(c2ncnc3c2cnn3-c2ccccc2)C1 (stereo not given),-23.6% [at 12 µM]
6,CCn1c(C)cc(C(=O)CN2C(=O)c3ccccc3S2(=O)=O)c1C,-18.9% [at 6 µM]
7,CCn1cc(S(=O)(=O)Nc2cccnc2)cn1,9.79% [at 0.38 µM]
8,CN1CCN(c2ccc(NC(=O)c3sc4ccccc4c3Cl)cc2)CC1,17.1% [at 0.1 µM]
9,COC(=O)c1c(N)sc(C(=O)NCCc2ccccc2)c1C,16.2% [at 3 µM]
10,COc1ccc2c3c([nH]c2c1)[C@H](CO)N(C(C)=O)CC31CCN(C(=O)CN2CCOCC2)CC1,11.8% [at 0.38 µM]
11,O=C(Nc1ccc(N2CCOCC2)cc1)c1cnccn1,-6.24% [at 3 µM]
12,O=c1[nH]c(CSc2ccccn2)nc2c1oc1ccccc12,-17.8%
13,COc1cc(NC(=O)c2cccc3c(-c4cnn(C)c4)coc23)cc(OC)c1OC,-34.1%
14,O=C(O)c1cccc(COc2ccc(CO)cc2Cl)c1,13.3% [at 6 µM]
15,Cc1ccc(NC(=O)c2ncn(CC(=O)N3CCN(c4ccccn4)CC3)n2)cc1C,-13.4% [at 0.195 µM]
16,COc1cccc(NC(=O)Nc2cccc(C(=O)O)c2)c1,-21.7% [at 3 µM]
17,O=C(Nc1ccc(Cl)cc1)Nc1ccccc1C(=O)O,16.5% [at 0.1 µM]
18,Cc1ccc(C(=O)Nc2ccc3c(c2)OCCO3)cc1,17.1% [at 0.05 µM]
19,COc1ccc(-n2nnnc2-c2nc3ccccc3s2)cc1,34.3% [at 0.8 µM]
20,Cc1cc(C(=O)CSc2nnc3ccccn23)c(C)n1-c1ccccc1,-21.9%
21,CC(=O)c1ccc(Nc2nc(-c3sc(C)nc3C)cs2)cc1,-13.6%
22,COc1ccc(/C=C/C(=O)Nc2ccccc2C(=O)O)cc1OC,13.2% [at 1.6 µM]
23,C[C@H](CO)N1C[C@H](C)[C@@H](CN(C)S(=O)(=O)c2cccs2)Oc2c(cccc2N(C)C)C1=O,11.4% [at 6 µM]
24,C[C@@H]1CN([C@H](C)CO)C(=O)c2cc(C#CCN(C)C)cnc2O[C@@H]1CN(C)C(=O)CN1CCOCC1,12.9% [at 0.195 µM]
25,COc1ccc2nc(-c3ccccn3)ccc2c1,-37.6%
